About 83,000 compounds went through this panel and 20% of them were active in at least one assay; those are over-represented in the sample as a whole.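 Interpretation: 100, growth as untreated; towards 0, rising growth inhibition; 0, no net growth; 0 to -100, cell death. Compounds scoring below 10 were considered active.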 Unmarked numbers belong to inactive results. The source made the active and inactive calls.

For the assay, the system named is ACHN renal. Briefly: NCI-60 one-dose screen, 48 h (100 = growth as untreated, 0 = no growth, -100 = all killed). Particulars: 10 µM.
In the case of `C=C(C(=O)c1ccccc1)C(NC(C)(C)C)c1ccccc1` (centres undefined), the growth is -59.4% (active).

For the molecule `O=c1c2ccccc2nc(SCCN2CCCCC2)n1CCc1ccccc1`, the growth is 102%.

For the molecule `N=c1c2c(-c3ccccc3)c(-c3ccccc3)n(Cc3ccccc3)c2ncn1CCCO`, the growth was 26.1%.

On to `COc1cc(/C=C2\Oc3cc(OCC(=O)c4ccccc4)ccc3C2=O)cc(OC)c1OC`, for which the growth is 89.6%.

On to `Cc1ccc(NC(=O)CSc2nc3ccccc3c(=O)n2CCc2ccccc2)c(C(=O)O)c1`, for which the growth is 91.1%.

For the molecule `O=C(Nc1nc2ccc(F)cc2s1)c1cc(-c2ccc(F)cc2)n2nc(-c3ccccc3)cc2n1`, the growth is 107%.

Take `CN1CCCNc2c(c(=O)c2=O)NCCCN(C)CCCNc2c(c(=O)c2=O)NCCCN(C)CCCNc2c(c(=O)c2=O)NCCCN(C)CCCNc2c(c(=O)c2=O)NCCCN(C)CCCNc2c(c(=O)c2=O)NCCCN(C)CCCNc2c(c(=O)c2=O)NCCCN(C)CCCNc2c(c(=O)c2=O)NCCC1`: the growth is 43.3%.

With `CCN1CCC2(CC1)OC(c1ccccc1)C(c1ccccc1)O2` (centres undefined), the growth is 109%.

`O=C(O)c1ccc(Cl)cc1Nc1ccc(F)cc1`: the growth is 82.4%.

In the case of `CCCCCC(=O)c1ccc(OCCCN2CCN(C(=O)OCC)CC2)cc1`, the growth was 96.1%.

Take `COc1ccc(NC(=O)CSc2nc3ccccc3c(=O)n2CCc2ccccc2)cc1`: the growth is 93.4%.

Consider `COc1ccc(-c2nnc(-c3c(-c4ccccc4)nc4ncccn34)o2)cc1OC`, for which the growth was 88.8%.

In the case of `COc1ccc2nc3cc(Cl)ccc3c(NCCNCC(C)O)c2c1` (centres undefined), the growth is 22.6%.

On to `CC(C)(C)NC/C(=C\c1ccccc1)C(=O)c1ccccc1`, for which the growth was -50.9% (active).

In the case of `COc1ccc(-c2ccc3cc(C(=O)Nc4ccc(O)c(C(=O)/C=C/c5cc(OC)c(OC)c(OC)c5)c4)ccc3c2)cc1`, the growth was 96.3%.

Regarding `CCCCN(CCCC)c1cc(C(=O)CCCCCN)c2ccccc2n1`, the growth is 85.5%.

`COc1ccc(NC(=O)Cc2nc3nc4sc(C)c(C)c4c(=O)n3[nH]2)cc1`: the growth is 107%.

As to `COc1cc(-c2nc(-c3nnc(-c4ccc(F)c(Cl)c4)o3)c3ccccn23)cc(OC)c1OC`, the growth was 10.7%.

As for `NC(=O)SCC(=O)Nc1ccc(S(N)(=O)=O)cc1`, the growth was 112%.

For the molecule `Nc1nccc(Nc2ccccc2)n1`, the growth is 100%.

Take `Oc1[nH]c2cc(Cl)ccc2c1/C=c1/ccc2c(c1)N=C(c1cc(F)cc(F)c1)N=2`: the growth is 46.3%.

Turning to `c1ccc2c(c1)oc1c3cccnc3ccc21`, the growth was 87.9%.

On to `COc1ccc2c(c1)sc1nc(-c3ccccc3)c(-c3ccsc3)n12`, for which the growth was 54.2%.

Turning to `CSc1cc(SC)ncn1`, the growth was 107%.

Turning to `COc1ccc2c(c1)sc1nc(-c3ccccc3)c(-c3ccc(O)c(OC)c3)n12`, the growth is 101%.

With `CCCCCCCCCCCCCC[n+]1ccc(C(N)=O)cc1`, the growth was 65.6%.

On to `CN1c2ccccc2[C@]2(Cc3ccccc3)Cc3ccccc3N[C@H]12`, for which the growth is 103%.

As for `CCN(CC)CCSCCCNc1c2ccc(Cl)cc2nc2ccc(OC)cc12`, the growth was -78.3% (active).

In the case of `CC(=O)c1cc(Br)ccc1O`, the growth was 105%.

In the case of `COc1ccc(-c2nc3sccn3c2-c2nc3c([nH]2)C(=O)c2ccccc2C3=O)cc1`, the growth is 86.4%.

With `N=C1c2nc3n(c2C(=O)c2nc4n(c21)CCCC4)CCCC3`, the growth is 69.4%.

Consider `COc1ccc(-c2nc3ccccn3c2-c2nnc(-c3cc(OC)c(OC)c(OC)c3)o2)cc1`, for which the growth was 49.4%.

Consider `CCN(CC)CCOc1nc2ccc(OC)cc2c2c1-c1ccc(OC)cc1C2=O`, for which the growth was -93% (active).

For the molecule `CCCCCCCCN(CCCCCCCC)CCCCCCCCCN1CCCc2cc(OC)ccc21`, the growth was 96.5%.

As to `COc1ccc2c(c1)C(=O)c1c-2c(OCCN(C)C)nc2cc(OC)c(OC)cc12`, the growth is 38.3%.

Turning to `COc1ccc(/C(=C2\O[C@@H]([C@H]3COC(C)(C)O3)[C@H]3OC(C)(C)O[C@@H]23)c2cc(OC)c(OC)c(OC)c2)cc1O`, the growth was 44.7%.

For `Nc1ccn(C2CC(O)C(CO)O2)c(=O)n1` (centres undefined), the growth is 104%.

In the case of `CC(C)=CCc1ccc(O)c(=O)cc1C(C)C`, the growth was 24.8%.

As to `COc1cc(NC(=O)CSc2nc3ccccc3c(=O)n2CCc2ccccc2)cc(OC)c1OC`, the growth was -41.6% (active).
